BJeLR viability: MLPCN primary cell-based screen for lethality selective to Ras in HRASV12 cells. BJeLR (HRASV12) viability, CellTiter-Glo ATP luminescence, 48 h. inhibition, % (test concentration not listed). 300,000 compounds, 0.17% hits. AID 1554, 2009; in the data active = inhibition above about 50%
SSB-PriA inh: inhibitors of Klebsiella pneumoniae PriA binding to SSB C-terminal tail, primary screen, biochemical, AlphaScreen; PriA–SSB C-terminal tail interaction (Klebsiella pneumoniae); AlphaScreen SSBct-PriA binding, biotinylated peptide; inhibition, % at 33 µM; 430,000 compounds, 0.6% hits; AID 1272365, 2023; in the data active = inhibition mostly above about 37%, no sharp cut-off; inactive = mostly below about 20%
PrP UTR inh: inhibition of PrP 5' UTR reporter expression. cell-based PrP 5' UTR mRNA reporter, plate reader. inhibition, % (concentration not given with the values). 340,000 compounds, 0.35% hits; in the data active = inhibition above about 52%
PrPC TRFRET: inhibitors of human cell surface prion protein PrPC, primary screen, cell-based, TR-FRET; TR-FRET read-out; inhibition, % at 13.8 µM; 370,000 compounds, 0.43% hits; AID 720596, 2013; in the data active = inhibition above about 24%
PfHsp40 yeast: rescue of yeast from PfHsp40 toxicity, primary screen, S. cerevisiae, ATP luminescence; S. cerevisiae expressing PfHsp40, growth rescue; growth rescue, % at 12.5 µM; 340,000 compounds, 0.68% hits; in the data active = growth rescue above about 28%, passing the limit was not always enough;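 note: yeast W303a lacking pdr1 and pdr3 grown in galactose medium; growth measured after three days at 30 °C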
RecA splice inh: Mtb RecA intein splicing inhibitors, primary screen, biochemical, fluorescence, HTS. Protein RecA (Mycobacterium tuberculosis (strain ATCC 25618 / H37Rv)), P9WHJ3. cell-free RecA intein splicing. inhibition, % (concentration not given with the values). 290,000 compounds, 0.75% hits; in the data active = inhibition above about 30%
PrP UTR cherry: prion 5' UTR mRNA inhibition, cherry-pick retest; 1,100 compounds, 48% hits; AID 504592, 2011; shares compounds with PrP UTR inh; cell-based prion protein 5' UTR reporter, plate reader; inhibition, % at 2.5 µM; in the data active = inhibition above about 54%
PrPC TRFRET cf: confirmation of inhibitors of cell surface human prion protein, confirmation, cell-based, TR-FRET. cell surface PrPC level. AID 743200, 2013. 1,500 compounds, 65% hits. inhibition, % at 13.8 µM. shares compounds with PrPC TRFRET; in the data active = inhibition above about 25%
LD9 tox: cytotoxicity in LD9 cells, cytotoxicity control for cell surface PrPc inhibitor project, cell-based, luminescence, high throughput; shares compounds with PrPC TRFRET; luminescence viability; inhibition, % at 13.8 µM; 1,500 compounds, 29% hits; AID 743201, 2013; in the data active = inhibition above about 9.5%
Each line names hits and unclear results; the compound was inactive in the other large screens (follow-up assays come after a bar, where shown); ! = a repeat was not active. Shown are actives, neighbours in structure and some others; about 1.9% of the full set was active somewhere.

O=C(CN1CCC(C(=O)N2CCc3ccccc32)CC1)Nc1ccc(F)cc1	none (no result: BJeLR viability, PrP UTR inh, PrPC TRFRET, PfHsp40 yeast, RecA splice inh)
CCN(CC)c1ccc(C(=C2C=CC(=[N+](CC)CC)C=C2)c2ccccc2)cc1	PrP UTR inh 56.0, PrPC TRFRET 84.6 (no result: BJeLR viability, RecA splice inh) | PrP UTR cherry 87.8 | PrPC TRFRET cf 89.7 | LD9 tox 98.8
Cc1nnc(C2CCN(CC(=O)Nc3nccs3)CC2)s1	none (no result: BJeLR viability, PrP UTR inh, PrPC TRFRET, PfHsp40 yeast, RecA splice inh)
O=C(Nc1cccc(C(F)(F)F)c1)c1ccc(NC(=O)c2ccc(Cl)cc2Cl)cc1	none (no result: BJeLR viability, PrP UTR inh, PrPC TRFRET, PfHsp40 yeast, RecA splice inh)
C=C1C(=O)O[C@@H]2C[C@@H](C)[C@@H]3C=CC(=O)[C@@]3(C)[C@@H](O)[C@H]12	PrP UTR inh 56.3, PrPC TRFRET 95.1 | PrP UTR cherry 82.4 | PrPC TRFRET cf 99.7 | LD9 tox 58.1
COc1ccc(Cl)cc1NC(=O)Nc1c(C)nc2cc(C)ccn2c1=O	none (no result: BJeLR viability, PrP UTR inh, PrPC TRFRET, PfHsp40 yeast, RecA splice inh)
O=c1cc(-c2ccc(Cl)cc2)oc(=O)[nH]1	none
CCCNC(=O)c1ccc2snnc2c1	none
CCc1noc(C)c1C(=O)N(C)CC(=O)Nc1cccc(OC)c1	PrP UTR inh 88.7 (no result: BJeLR viability, RecA splice inh) | PrP UTR cherry inactive
CC(=O)OC1CC(OC2C(O)CC(OC3C(O)CC(OC4CCC5(C)C(CCC6C5CCC5(C)C(C7=CC(=O)OC7)CCC65O)C4)OC3C)OC2C)OC(C)C1OC1OC(CO)C(O)C(O)C1O (stereo unspecified)	PrP UTR inh 96.2 (no result: BJeLR viability, RecA splice inh) | PrP UTR cherry 89.5
CCN1C/C(=C/c2cccc([N+](=O)[O-])c2)C(=O)/C(=C/c2cccc([N+](=O)[O-])c2)C1	PrP UTR inh 66.5 (no result: BJeLR viability, RecA splice inh) | PrP UTR cherry 61.2
CC(=O)OC1C(O)C(C)OC(OC2C(OC(=O)C3CCC4C(C3)OC3(CC(OC(=O)/C=C/c5ccccc5)C(C)CO3)C43CO3)OC(C)C(O)C2OC(C)=O)C1O (stereo unspecified)	PrP UTR inh 83.7, PrPC TRFRET 86.3 (no result: BJeLR viability, RecA splice inh) | PrP UTR cherry 82.8 | PrPC TRFRET cf 98.0 | LD9 tox 66.7
CCC(C)C1NC(=O)C(NC(=O)C(CC(C)C)N(C)C(=O)C2CCCN2C(=O)C(C)O)C(C)OC(=O)C(Cc2ccc(OC)cc2)N(C)C(=O)C2CCCN2C(=O)C(CC(C)C)NC(=O)[C@H](C)C(=O)[C@H](C(C)C)OC(=O)CC1O (stereo partly specified)	PrP UTR inh 93.7, PrPC TRFRET 96.6 (no result: BJeLR viability, RecA splice inh) | PrP UTR cherry 95.8 | PrPC TRFRET cf 97.8 | LD9 tox 63.8
C=CCn1c(O)c(N=Nc2c(C)n(C)n(-c3ccccc3)c2=O)c(=O)[nH]c1=S	none
CCc1noc(-c2ccc(=O)n(CC(=O)Nc3c(C)cc(C)cc3C)c2)n1	none (no result: BJeLR viability, PrP UTR inh, PrPC TRFRET, PfHsp40 yeast, RecA splice inh)
COc1ccc([C@@]23Oc4cc(OC)cc(OC)c4[C@]2(O)[C@H](O)[C@H](C(=O)N(C)C)[C@H]3c2ccccc2)cc1	PrP UTR inh 78.5, PrPC TRFRET 98.0 (no result: BJeLR viability, RecA splice inh) | PrP UTR cherry 85.2 | PrPC TRFRET cf 98.8 | LD9 tox 28.8
O=C(Nc1ccccn1)c1cc2ccccc2o1	PrP UTR inh 58.7 | PrP UTR cherry 57.4
CC(=O)OC[C@]12CCC(C)=C[C@H]1O[C@@H]1[C@H](O)[C@@H](OC(C)=O)[C@@]2(C)[C@]12CO2	PrP UTR inh 89.8, PrPC TRFRET 88.2 (no result: BJeLR viability, PfHsp40 yeast, RecA splice inh) | PrP UTR cherry 96.5 | PrPC TRFRET cf 99.1 | LD9 tox 58.6
Nc1ccc2c(c1)C(=O)c1ccccc1-2	none
CC1=CC2OC3CC4OC(=O)C=CC=CC(C(C)O)OCC(O)C(C)CC(=O)OCC2(CC1O)C4(C)C31CO1 (stereo unspecified)	PrP UTR inh 95.3, PrPC TRFRET 88.1 (no result: BJeLR viability, PfHsp40 yeast, RecA splice inh) | PrP UTR cherry 95.3 | PrPC TRFRET cf 98.8 | LD9 tox 60.2
Cc1ccccc1C(=O)Nc1sc(C)c(C)c1C(=O)c1ccccc1	none
C[C@H]1CCC/C=C/[C@@H]2C[C@H](O)C[C@H]2[C@H](O)/C=C/C(=O)O1	PrP UTR inh 79.2, PrPC TRFRET 94.6, PfHsp40 yeast 47.1! (no result: BJeLR viability, SSB-PriA inh, RecA splice inh) | PrP UTR cherry 87.1 | PrPC TRFRET cf 95.2 | LD9 tox inactive
COc1ccc(CCNC(=O)Cn2cnc3sc(C)c(-c4ccc(F)cc4)c3c2=O)cc1OC	PrP UTR inh 72.7 (no result: RecA splice inh) | PrP UTR cherry inconclusive
CCOc1ccc(-c2ccnc3c(C(=O)NCc4ccccc4Cl)cnn23)cc1	none (no result: BJeLR viability, PrP UTR inh, PrPC TRFRET, PfHsp40 yeast, RecA splice inh)
CC(C)NC(=O)c1ccccc1NC(=O)C1COc2ccccc2O1 (stereo unspecified)	none (no result: RecA splice inh)
Oc1ccc2c3c1O[C@H]1[C@@H](O)CC[C@@]4(O)[C@@H](C2)N(CC2CCC2)CC[C@]314	PrP UTR inh 62.9! | PrP UTR cherry inactive
CC(C)[C@H](NC(=O)c1ccccc1Cl)C(=O)Nc1nc(-c2ccccn2)cs1	none
O=C(Cc1ccc(Cl)cc1)Nc1ccc2c(c1)CN(C(=O)C1CC1)CC2	none (no result: BJeLR viability, PrP UTR inh, PrPC TRFRET, PfHsp40 yeast, RecA splice inh)
C/C(=N\NC(=S)Nc1cccc(C)c1)c1cc2ccccc2o1	none (no result: SSB-PriA inh, PfHsp40 yeast)
CC(=O)OC1(C)CC(C)C(=O)C(C(O)CC2CC(=O)NC(=O)C2)C1 (stereo unspecified)	PrP UTR inh 62.7, PrPC TRFRET 91.4 (no result: BJeLR viability, RecA splice inh) | PrP UTR cherry 95.8 | PrPC TRFRET cf 101.1 | LD9 tox 54.8

Screening results (PubChem BioAssay)
